PubChem BioAssay (NCI)
The panel holds about 83,000 compounds, 20% with a hit somewhere; the sample as a whole holds those more often.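 Results are percent growth after 48 hours of single-concentration exposure. 100 means growth as in untreated cells, lower positive values show inhibition; negative values down to -100 show cell death.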 Unmarked numbers belong to inactive results. The source made the active and inactive calls. Rule for the calls: active = growth percent below 10; inactive = the rest.

Legend:
Assay in all cases: NCI-60 one-dose screen, 48 h (100 = growth as untreated, 0 = no growth, -100 = all killed)
Details in all cases: 10 µM unless noted
NCI-H23 lung = test system: NCI-H23 lung
NCI-H226 lung = test system: NCI-H226 lung
NCI-H322M lung = test system: NCI-H322M lung
HOP-62 NSCLC = test system: HOP-62 NSCLC
NCI-H460 lung = test system: NCI-H460 lung
HOP-92 NSCLC = test system: HOP-92 NSCLC
NCI-H522 lung = test system: NCI-H522 lung
A549/ATCC NSCLC = test system: A549/ATCC NSCLC
786-0 renal = test system: 786-0 renal
DU-145 prostate = test system: DU-145 prostate
K-562 leukemia = test system: K-562 leukemia
MALME-3M melanoma = test system: MALME-3M melanoma
MDA-MB-231 breast = test system: MDA-MB-231 breast
SF-268 CNS = test system: SF-268 CNS
SF-295 CNS = test system: SF-295 CNS
SF-539 CNS = test system: SF-539 CNS
M14 melanoma = test system: M14 melanoma
RXF 393 renal = test system: RXF 393 renal
UACC-257 melanoma = test system: UACC-257 melanoma
COLO 205 colon = test system: COLO 205 colon

Structure (SMILES)	growth (NCI-H23 lung)	growth (NCI-H226 lung)	growth (NCI-H322M lung)	growth (HOP-62 NSCLC)	growth (NCI-H460 lung)	growth (HOP-92 NSCLC)	growth (NCI-H522 lung)	growth (A549/ATCC NSCLC)	growth (786-0 renal)	growth (DU-145 prostate)	growth (K-562 leukemia)	growth (MALME-3M melanoma)	growth (MDA-MB-231 breast)	growth (SF-268 CNS)	growth (SF-295 CNS)	growth (SF-539 CNS)	growth (M14 melanoma)	growth (RXF 393 renal)	growth (UACC-257 melanoma)	growth (COLO 205 colon)
COc1cc(C2CC(=O)Nc3n[nH]c(-c4ccccc4)c32)cc(OC)c1OC (configuration not stated)	81.6%	91.8%	94.1%	58%	67.5%	77.4%	30.1%	46%	75.3%	102%	24.6%	68.5%	63.9%	90.7%	75.5%	81.2%	53.3%	–	–	–
C=C(C)[C@@H]1CC[C@@]2(C(=O)O)CC[C@]3(C)C(CCC4[C@@]5(C)CCC(OS(=O)(=O)c6ccccc6)C(C)(C)C5CC[C@]43C)C12 (some centres not stated)	37.2%	69.2%	73.6%	57.4%	42.3%	51%	32.5%	17.8%	56.5%	55.4%	46.5%	–	67.4%	70.6%	-32.7% (active)	52.4%	60.8%	73.8%	32%	–
CC12CC(C#N)CCC1O2 (configuration not stated)	109%	115%	127%	108%	103%	93%	109%	100%	102%	127%	101%	128%	104%	110%	–	96.6%	107%	119%	98.3%	–
CC(C)CCC[C@@H](C)[C@H]1CCC2C3=CCn4c(=O)ccc(=O)n4C3CC[C@@]21C (some centres not stated)	-55.4% (active)	-91.8% (active)	-55.3% (active)	-93.3% (active)	-89.9% (active)	-94% (active)	-66.1% (active)	-79.3% (active)	-100% (active)	-93.7% (active)	-40% (active)	–	-89.2% (active)	-91.6% (active)	-92.3% (active)	-99.5% (active)	-98% (active)	-76% (active)	-79.3% (active)	–
O=C1CSC(c2ccc(O)cc2)N1c1nnc(Cn2cnnc2)o1 (configuration not stated)	100%	98.6%	95.8%	99.8%	115%	71.9%	99.1%	90.3%	94.1%	93.3%	45.3%	54.1%	94.8%	70.3%	38.6%	97.6%	94.6%	–	96.9%	–
NC(=S)N/N=C/C(=O)O	99.3%	96.2%	77.5%	85.9%	99.6%	81.8%	96.8%	92.2%	104%	106%	32.7%	–	97.1%	92.4%	71.9%	104%	93.9%	107%	86.1%	–
O=C(NCc1cccnc1)c1cc(-c2csc3c(=O)cc(N4CCOCC4)oc23)cc2c1OCCO2	50.3%	49.8%	40%	30.9%	52.5%	19.3%	28.4%	40.2%	43.5%	70%	24.8%	47.9%	21.5%	53%	30%	10.6%	43.4%	40.6%	47%	–
C=C(C=O)[C@@H]1CC=C(C=O)CC1	-4.9% (active)	71.2%	-24.7% (active)	-19.7% (active)	-16.6% (active)	-39.9% (active)	5.01% (active)	15.6%	-19.3% (active)	-74.6% (active)	-23.2% (active)	-31.1% (active)	-25.9% (active)	-16.7% (active)	-15.7% (active)	-60.4% (active)	14.8%	–	-9.83% (active)	–
CN(C)CCCCNc1ccc(NCCCCN(C)C)c2c1C(=O)c1c(O)ccc(O)c1C2=O	-68.5% (active)	102%	56.1%	69.4%	-79.1% (active)	40.6%	-77.9% (active)	-82.9% (active)	-75.1% (active)	58.3%	-54.5% (active)	130%	-78.2% (active)	76.2%	-81.5% (active)	–	-63.3% (active)	-96% (active)	99.5%	–
CCOc1cccnc1/C=N/NC(N)=S	73.8%	53.9%	6.61% (active)	64.9%	19.9%	46.5%	79.1%	48%	51.6%	34.4%	31.4%	–	49.6%	32.9%	5.53% (active)	47.7%	42.4%	61.4%	95.7%	–
CN(C)c1ccc(/C=C/c2c(F)cccc2F)cc1	83.9%	94.1%	92.7%	74.4%	107%	81%	76.4%	82.6%	105%	105%	115%	90.1%	110%	93.7%	96.6%	98.3%	93.2%	108%	89%	–
Cc1cc(=O)[nH]c(N/N=C/c2cc(Br)ccc2O)n1	33.7%	40.5%	-15% (active)	48%	-1.75% (active)	55%	19.5%	23.4%	7.2% (active)	41.7%	22.5%	–	35.5%	25.2%	5.67% (active)	16.3%	10%	70.2%	14.1%	–
O=C1CSC(c2ccccc2)N1c1ccccc1 (configuration not stated)	99.7%	96.2%	90.4%	116%	103%	82.4%	104%	103%	105%	107%	107%	–	103%	105%	96.6%	108%	99.5%	95.8%	101%	–
c1ccc2[nH]c(SSc3nc4ncncc4[nH]3)nc2c1	32.1%	57.6%	73.5%	21.2%	42.7%	27.5%	35.6%	80%	16%	29.5%	17.1%	–	36.1%	30.1%	-39% (active)	8.16% (active)	8.49% (active)	64.7%	42%	–
COc1ccc(-c2cncnc2N)cc1OC	108%	107%	114%	-100% (active)	98.6%	85.2%	105%	97.5%	107%	114%	103%	111%	112%	103%	97.5%	107%	103%	112%	111%	–
Clc1ccc(-c2nnc(Cn3ccnc3)o2)cc1	93.9%	102%	113%	89.3%	112%	132%	115%	100%	94%	115%	95.8%	120%	102%	103%	119%	98.9%	87.1%	–	111%	–
O=C1Nc2ccccc2/C1=N/N=C/c1c[nH]c2ccccc12	82%	62.7%	72.9%	67.3%	63%	75.2%	69.2%	78.4%	91.9%	58.3%	80.2%	71.8%	60%	65.1%	95.6%	78%	59.5%	57.5%	92.4%	–
O=C(C[C@@]1(O)C(=O)Nc2c(Cl)ccc(Cl)c21)c1ccc(C2CC2)cc1	37.5%	46.4%	53.1%	34.2%	6.3% (active)	75.5%	19.4%	38.1%	–	16.5%	7.6% (active)	41.9%	45%	54.8%	-9.37% (active)	-27.7% (active)	–	-10% (active)	73%	1.09% (active)
CCCCn1c(=O)[nH]c(N)c(C(c2ccc(F)cc2)c2c(N)[nH]c(=O)n(CCCC)c2=O)c1=O	77.5%	77.7%	74.8%	77.4%	51.6%	82.4%	51.6%	69%	–	79.1%	52.9%	87.7%	62.9%	54.1%	56.8%	75.3%	–	65.5%	65.9%	59.9%
Cc1nc2ccccc2c(/C=C/c2ccc(Cl)cc2)c1C(=O)/C=C/c1ccc(Cl)cc1	-19.7% (active)	-40.6% (active)	5.27% (active)	-7.32% (active)	-76.3% (active)	-59.9% (active)	-14.6% (active)	56.9%	–	-70.5% (active)	2% (active)	-54.1% (active)	-34.1% (active)	25.8%	-65.6% (active)	-88.4% (active)	–	-72.4% (active)	-17.2% (active)	-24.5% (active)
CCOC(=O)C(=CNc1ccccc1[N+](=O)[O-])C(=O)OCC	99%	88.1%	96.3%	107%	105%	80.6%	89.5%	88.5%	97.2%	–	96.7%	115%	98.6%	105%	98.6%	97.7%	118%	104%	94.2%	–
O=[N+]([O-])c1ccc(-c2cc3c(Nc4ccc(OCc5cccc(Cl)c5)c(Cl)c4)ncnc3s2)cc1	78.7%	92.2%	82.4%	67.7%	32%	80.3%	49.9%	29.4%	88.3%	70.4%	–	61.2%	81.6%	76.1%	59.6%	84%	35.9%	85.3%	58.6%	–
Fc1ccc(Nc2nc3nonc3nc2Nc2ccc(F)cc2)cc1	2.78% (active)	14.9%	1.32% (active)	-5.63% (active)	1.64% (active)	-30.5% (active)	-23.9% (active)	6.26% (active)	–	23.8%	9% (active)	1.97% (active)	-20.5% (active)	18.5%	-20.7% (active)	-7.76% (active)	–	9.9% (active)	-13.5% (active)	-80.2% (active)
COc1cc2oc(-c3cccc(C(=O)Nc4ccc(C)cc4)c3)cc(=O)c2c(OC)c1OC	44.6%	62.5%	51.1%	22.1%	24.9%	22%	6.72% (active)	–	22.1%	48.2%	28%	27.3%	–	57.7%	-47% (active)	45.8%	–	-7.43% (active)	29.9%	1.73% (active)
CS(=O)(=O)c1ccc(-c2nc3cc(Cl)ccc3n2CC(=O)N/N=C/c2ccc(Cl)cc2)cc1	60.3%	84.8%	70.4%	56.4%	48.7%	68.1%	46%	–	16.1%	70.1%	17%	46.6%	48.9%	50.2%	-36.9% (active)	-3.48% (active)	61.2%	-25.1% (active)	67.7%	–
